# Source: PubChem BioAssay
# Where “and” joins values, the source holds several entries; their conditions need not be identical. Equal entries are not always repeated. Where a structure was tested more than once in an assay, its records may differ in their call. Calls of active or inactive are those of the source. Rule as the data show it, unless noted: active = inhibition above about 80%; inactive = the rest. Where a SMILES comes first, the peptide text is derived from it. The star is where a group is joined. Cbz = O=C(OCc1ccccc1)*
# Assays:
# [1] = LFS_MB_1R medulloblastoma cell growth inhibition, synergistic combos for chromothripsis tumors, cisplatin or BGB combos (AID 1671452); details: LFS_MB_1R medulloblastoma cells, stronger effect = higher value;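 also: cells exposed for 96 hours before readout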
# [2] = CRL2098 osteosarcoma cell growth inhibition, synergistic combos for chromothripsis tumors, BGB or cisplatin IC20 combos (AID 1671454); details: CRL2098 osteosarcoma cells, drug combinations, stronger effect = higher value;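 also: cells exposed for 96 h before readout; 0% = vehicle DMSO and 100% = killing by high DMSO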
# [3] = HD-MB03 medulloblastoma cell growth inhibition, synergistic combos for chromothripsis tumors, BGB or cisplatin IC20 combos (AID 1671455; in the data active = inhibition above about 83%;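 also: 0% = vehicle DMSO and 100% = high DMSO as cytotoxic control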); details: HD-MB03 medulloblastoma cells, stronger effect = higher value
# [4] = UWB1.289 ovarian carcinoma cell growth inhibition, synergistic combos for chromothripsis tumors, BGB or cisplatin combos (AID 1671456); details: UWB1.289 ovarian carcinoma cells, stronger effect = higher value;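 also: cells exposed to compound for four days; 0% = vehicle DMSO and 100% = killing by high DMSO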
# [5] = LFS_MB_2R medulloblastoma cell growth inhibition, synergistic combos for chromothripsis tumors, cisplatin combos (AID 1671457); details: LFS_MB_2R medulloblastoma cells, stronger effect = higher value;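 also: cells exposed to compound for four days before readout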
# [6] = UWB1.289_BRCA1 ovarian cancer growth, cell-based, BGB or cisplatin combinations (AID 1671459); details: UWB1.289 BRCA1 ovarian carcinoma, drug combinations, stronger effect = higher value
# [7] = human astrocyte viability loss, single and combined drugs, cytotoxicity control for chromothriptic childhood tumor combination screen, cell-based, BGB or cisplatin IC20 combos (AID 1671460); details: Human astrocytes, drug combinations, stronger effect = higher value;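 also: cells exposed to compounds for 96 hours before viability readout; 0% = vehicle and 100% = killing control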
# [8] = growth inhibition of CRL1545 osteosarcoma cells, cell-based, cisplatin and BGB IC20 combos (AID 1671464); details: stronger effect = higher value;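 also: cells exposed to compound for 96 hours before readout; 0% = vehicle DMSO and 100% = high DMSO killing control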
# [9] = liver-stage malaria parasite growth inhibition, primary screen, cell-based, HepG2, luciferase luminescence, HepG2 viability (AID 624349; in the data active = parasite load remaining mostly below about 12%, no sharp cut-off; inactive = mostly above about 10%;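 also: 100% = mean of DMSO negative control wells on the same plate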); details: P. berghei liver stage in HepG2, luciferase luminescence, concentration not given here; parasite load remaining: stronger effect = lower value; viability: measured here: HepG2 viability without parasites
# [10] = kinase inhibitors against Plasmodium liver-stage infection, cell-based, known kinase inhibitor set, luminescence, hepatoma host viability (AID 624392; call rule not given here;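 also: infected cells incubated roughly two days before readout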); details: Plasmodium liver stage in hepatoma cells, luciferase luminescence, concentration not given here; liver cell % of control: measured here: host liver cell viability; parasite % of control: stronger effect = lower value
# [11] = inhibitors of Cryptococcus chitosan production, flow cytometry, Cibacron Brilliant Red staining (AID 1347148; call rule not given here;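 also: compound exposure lasted three days at 37 degrees C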); details: Cryptococcus neoformans chitosan, stronger effect = lower value; at 10 µM unless noted
# [12] = viability rescue of complex I mutant cybrids, primary screen, cell-based, galactose medium, ATP luminescence (AID 1645843;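 active = z-score of at least 1.8 in each of two replicates, scored against plate mean and spread of sample wells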;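 also: positive z means more ATP and so rescue of galactose-driven cybrid death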); details: complex I mutant cybrid cells, 72 h, stronger effect = higher value
# [13] = test system: Hepatitis C virus NS3 helicase; assay: HCV NS3 helicase inhibitors, primary screen, biochemical, fluorescence polarization, LOPAC1280 library (AID 687035; in the data active = inhibition above about 37%); details: Purified HCV NS3 helicase, Cy5-dT15 ssDNA binding fluorescence polarization; stronger effect = higher value; concentration not given here
# [14] = Cy5 fluorescence quenching or enhancement artefacts, artefact control for HCV NS3 helicase inhibitor project, biochemical, LOPAC1280 (AID 687037; call rule not given here); details: Cy5-DNA-NS3h complex fluorescence interference counterscreen
# [15] = hESC survival regulators, cell-based (AID 493140; call rule not given here;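 also: cells exposed to compounds for four days before counting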); details: human embryonic stem cell survival screen; stronger effect = higher value
# [16] = measured here: combination with BGB IC40, at 0.05 µM
# [17] = measured here: combination with cisplatin, at 0.5 µM
# [18] = measured here: combination with cisplatin, at 5 µM
# [19] = measured here: combination with BGB at IC20, at 0.5 µM
# [20] = measured here: combination with cisplatin at IC20, at 0.5 µM
# [21] = measured here: combo with BGB at IC20, at 0.5 µM
# [22] = measured here: combo with cisplatin at IC20, at 0.5 µM
# [23] = measured here: inhibition with BGB combination, at 0.05 µM
# [24] = measured here: inhibition with cisplatin combination, at 0.05 µM
# [25] = BGB combination, concentration series, at 5 µM
# [26] = cisplatin combination, concentration series, at 5 µM
# [27] = measured here: combo with BGB IC20, at 0.5 µM
# [28] = measured here: combo with cisplatin IC20, at 0.5 µM
# [29] = measured here: with BGB IC20 combination, at 0.5 µM
# [30] = measured here: with cisplatin IC20 combination, at 0.5 µM
structure (smiles),measurement,setting,value
C[C@@H]1CN(CC(=O)Nc2ccc3c(c2)Cc2cccc(-c4cc(=O)cc(N5CCOCC5)o4)c2S3)C[C@H](C)O1,inhibition,[1]; at 0.5 µM,-8.44% (inactive) and -21% (inactive)
same,inhibition,[1]; [16],3.35% and -5.52%
same,inhibition,[1]; [17],-14.6% and -41.1%
same,inhibition,[1]; [18],-56% and -92.8%
same,inhibition,[2]; at 0.5 µM,-44.4% (inactive) and -42.5% (inactive)
same,inhibition,[2]; [19],-21.5% and -30.1%
same,inhibition,[2]; [20],-75.7% and -79.9%
same,inhibition,[3]; at 0.5 µM,-12% (inactive) and -9.56% (inactive)
same,inhibition,[3]; [21],-14.5% and -20%
same,inhibition,[3]; [22],-16.9% and 0.275%
same,inhibition,[4]; at 0.5 µM,-15.2% (inactive) and 1.44% (inactive)
same,inhibition,[4]; [23],-5.12% and -6.06%
same,inhibition,[4]; [24],-21.5% and 20.1%
same,inhibition,[5]; at 0.5 µM,-9.09% (inactive) and -22.8% (inactive)
same,inhibition,[5]; [17],-17.7% and -28.5%
same,inhibition,[5]; [18],7.16% and -9%
same,inhibition,[6]; [25],-11.5% and 19.3%
same,inhibition,[6]; at 0.5 µM,-16.3% (inactive) and -2.61% (inactive)
same,inhibition,[6]; [26],-2.71% and 10.4%
same,inhibition,[7]; at 0.5 µM,-26.1% (inactive) and -28.5% (inactive)
same,inhibition,[7]; [27],-42.3% and -37.5%
same,inhibition,[7]; [28],-29% and -44.1%
same,inhibition,[8]; at 0.5 µM,5.04% (inactive) and -9.72% (inactive)
same,inhibition,[8]; [29],22% and -3.16%
same,inhibition,[8]; [30],-5.11% and -14.8%
same,inhibition,"[8]; single agent, at 0.05 µM",7.16% and -18.1%
same,inhibition,"[8]; single agent, at 5 µM",-20.2% and -4.99%
CC(=O)OC1C(C)OC(Oc2c(-c3ccc(O)cc3)oc3cc(O)cc(O)c3c2=O)C(O)C1OC(C)=O (stereo not given),parasite load remaining,[9],29.8% (inactive)
same,viability,[9],85%
CCC(=O)N1CCN(c2ccc(-n3c(=O)ccc4cnc5ccc(-c6cnc7ccccc7c6)cc5c43)cc2C(F)(F)F)CC1,liver cell % of control,[10],56.3% and 62.9% and 78.1%
Cc1cn(-c2cc(NC(=O)c3ccc(C)c(Nc4nccc(-c5cccnc5)n4)c3)cc(C(F)(F)F)c2)cn1,liver cell % of control,[10],96.6% and 104% and 98.4%
same,parasite % of control,[10],40.6% (inactive) and 49.1% (inactive) and 89.8% (inactive)
CC(C)(C)c1nc2c3cc[nH]c(=O)c3c3cc(F)ccc3c2[nH]1,parasite load remaining,[9],88% (inactive)
same,viability,[9],127%
same,liver cell % of control,[10],205% and 286% and 305%
same,parasite % of control,[10],128% (inactive) and 18.5% (inactive) and 5.35% (inactive)
CC(C)n1c(/C=C/[C@H](O)C[C@H](O)CC(=O)O)c(-c2ccc(F)cc2)c2ccccc21,parasite load remaining,[9],134% (inactive)
same,viability,[9],92.6%
CC(C)C[C@@H](C=O)NC(=O)[C@H](CC(C)C)NC(=O)[C@H](CC(C)C)NC(=O)OCc1ccccc1 (Cbz-Leu-Leu-Leu-aldehyde),fold fluorescence,[11],10.3 [at 105.1 µM] (inactive)
Cc1[nH]c(/C=C2\C(=O)Nc3ccc(S(=O)(=O)N(C)c4cccc(Cl)c4)cc32)c(C)c1C(=O)N1CCN(C)CC1,parasite load remaining,[9],38.5% (inactive)
same,viability,[9],69.6%
COc1cc2nccc(Oc3ccc(NC(=O)NC4CC4)c(Cl)c3)c2cc1C(N)=O,liver cell % of control,[10],83.2% and 92.7% and 92.2%
same,parasite % of control,[10],3.46% (inactive) and 6.57% (inactive) and 21.7% (inactive)
CC(C)=CC[C@@H](O)C1=CC(=O)c2c(O)ccc(O)c2C1=O,parasite load remaining,[9],4.44% (active)
same,viability,[9],99.5%
same,z-score,[12],-2.24 (inactive)
C=CC(=O)Nc1cc2c(Nc3ccc(F)c(Cl)c3)ncnc2cc1C#CC(C)(C)N1CCN(C)CC1,liver cell % of control,[10],44% and 49.4% and 70.7%
same,parasite % of control,[10],0.362% (inactive) and 1.83% (inactive) and 6.99% (inactive)
O=C1NC(=O)/C(=C/c2ccc3c(c2)OC(F)(F)O3)S1,parasite load remaining,[9],45.5% (inactive)
same,viability,[9],93.8%
same,inhibition,[13],-5% (inactive)
same,fluorescence ratio (interference),[14],1 (inactive)
same,z-score,[12],-0.34 (inactive)
CCCCC(C)(C)[C@H](O)/C=C/[C@H]1[C@H](O)CC(=O)[C@@H]1C/C=C\CCCC(=O)O,survival,[15],68.2 (inactive)
CN(C)c1ccc(C(=O)NCCCCCCC(=O)NO)cc1,inhibition,[1]; at 0.5 µM,32.4% (inactive)
same,inhibition,[1]; [16],-37.9%
same,inhibition,[1]; [17],63.6%
same,inhibition,[1]; [18],97.6%
same,inhibition,[2]; at 0.5 µM,-26.1% (inactive)
same,inhibition,[2]; [19],-83.1%
same,inhibition,[2]; [20],6.53%
same,inhibition,[3]; at 0.5 µM,47.5% (inactive)
same,inhibition,[3]; [21],38.6%
same,inhibition,[3]; [22],81.5%
same,inhibition,[4]; at 0.5 µM,31% (inactive)
same,inhibition,[4]; [23],-11.2%
same,inhibition,[4]; [24],3.19%
same,inhibition,[5]; at 0.5 µM,15.7% (inactive)
same,inhibition,[5]; [17],37.8%
same,inhibition,[5]; [18],95.1%
same,inhibition,[6]; [25],88.6%
same,inhibition,[6]; at 0.5 µM,35.3% (inactive)
same,inhibition,[6]; [26],103%
same,inhibition,[7]; at 0.5 µM,25.9% (inactive)
same,inhibition,[7]; [27],24.7%
same,inhibition,[7]; [28],16.4%
same,inhibition,[8]; at 0.5 µM,76.1% (inactive)
same,inhibition,[8]; [29],71.1%
same,inhibition,[8]; [30],78%
same,inhibition,"[8]; single agent, at 0.05 µM",23%
same,inhibition,"[8]; single agent, at 5 µM",91.7%
CC(C)(C)c1cnc(CSc2cnc(NC(=O)C3CCNCC3)s2)o1,liver cell % of control,[10],42.1% and 45.4% and 53.6%
same,parasite % of control,[10],0.331% (inactive) and 0.54% (inactive) and 1.3% (active)
CC(C)c1nn(-c2c(Cl)cccc2Cl)c2nc(Cc3ccc(OCCO)cc3)[nH]c(=O)c12,parasite load remaining,[9],77.3% (inactive)
same,viability,[9],79.7%
